Measurements from PubChem BioAssay (NCATS).
Inconclusive results are not listed. Calls of active or inactive are those of the source. The call rests on the fitted dose curve; in most records, active means well fitted inhibition curve with a large enough effect; inconclusive means small, poorly fitted or top-dose-only effect; inactive means flat fitted curve, though single readings scatter.

Key:
[1] = qHTS profiling for inhibitors of Plasmodium falciparum proliferation (AID 504749); further: nearly all actives have a fitted effect of over 60% in size;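 on activity, negative = inhibition: 0% = DMSO vehicle and full inhibition = artemisinin control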; conditions: P. falciparum in erythrocytes, SYBR Green DNA, 72 h
Method in brief: (§1)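 Each compound contacts P. falciparum-infected red blood cells for 72 h at 37 C; lysis buffer (Tris, EDTA, saponin, Triton X, SYBR Green I) is added and fluorescence measured next morning; values normalized to controls.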

[2] = test system: 3D7; test: as above; conditions: P. falciparum in erythrocytes, SYBR Green DNA, 72 h; series mostly up to 28.7 µM
Method in brief: as §1

[3] = test system: AA1029; test: as above; conditions: P. falciparum in erythrocytes, SYBR Green DNA, 72 h; series mostly up to 28.7 µM
Method in brief: as §1

[4] = test system: 7G8; test: as above; conditions: P. falciparum in erythrocytes, SYBR Green DNA, 72 h; series mostly up to 28.7 µM
Method in brief: as §1

[5] = at 28.7 µM (top of the series), parasite line A
[6] = at 28.7 µM (top of the series), parasite line B
[7] = at 12.8 µM (top of the series), parasite line A
[8] = at 12.8 µM (top of the series), parasite line B
Potency means the concentration at half of the fitted maximal effect.

Cc1c(C)n(Cc2ccccc2)c2ccc(C(=O)OCCN(C)C)cc12
inactive: activity, negative = inhibition [1, 5] 11.1% | activity, negative = inhibition [1, 6] -2.16% | Potency [2] | Potency [3]

CCCCN1CCCC1C(=O)Nc1c(C)cc(C)cc1C (configuration not stated)
inactive: activity, negative = inhibition [1, 5] -15.8% | activity, negative = inhibition [1, 6] -3.59% | Potency [2] | Potency [3]

COCc1c(C(C)C)nc(C(C)C)c(/C=C/[C@@H](O)C[C@@H](O)CC(=O)O)c1-c1ccc(F)cc1
inactive: activity, negative = inhibition [1, 5] -9.49% | activity, negative = inhibition [1, 6] -12.9% | Potency [2] | Potency [3]

CCOC(=O)c1cccc(N)c1
inactive: activity, negative = inhibition [1, 5] 6.66% | activity, negative = inhibition [1, 6] 6.86% | Potency [2] | Potency [4] | Potency [3]

CN1CCN(CCCN2c3ccccc3Sc3ccc(S(=O)(=O)N(C)C)cc32)CC1
inactive: activity, negative = inhibition [1, 7] 5.01% | activity, negative = inhibition [1, 8] -5.83% | Potency [3]
active: Potency [4] 0.891 µM

N[C@H](Cc1c[nH]c2ccccc12)C(=O)O
inactive: activity, negative = inhibition [1, 5] 7.64% | activity, negative = inhibition [1, 6] 6.56% | Potency [2] | Potency [3]

O=C(N/N=C/c1ccccc1O)c1ccncc1
active: Potency ([1]; parasite line A) 6.31 µM | Potency ([1]; parasite line B) 11.2 µM | Potency [4] 8.91 µM | Potency [3] 11.2 µM

Cc1cc(O)c(C(C)C)cc1Cl
inactive: activity, negative = inhibition [1, 5] 0.647% | activity, negative = inhibition [1, 6] 11.2% | Potency [2] | Potency [3]

CC(C)COC(=O)OCN1C(=O)CN(CCN2CC(=O)N(COC(=O)OCC(C)C)C(=O)C2)CC1=O
inactive: activity, negative = inhibition [1, 5] 4.43% | activity, negative = inhibition [1, 6] 8.61% | Potency [2] | Potency [4] | Potency [3]

CCCCOc1cc(C(=O)NCCN(CC)CC)c2ccccc2n1
inactive: activity, negative = inhibition [1, 7] 7.49% | activity, negative = inhibition [1, 8] 7.29% | Potency [2] | Potency [3]
